From PubChem BioAssay (NCATS)
Inconclusive results are not listed. Activity calls are given as the source filed them. Unless noted, calls follow the shape of the dose curve; as a rule, active = well fitted curve in the direction sought with a large enough effect; inconclusive = small, poorly fitted or top-dose-only effect, or another doubt; inactive = no such curve, though single readings can be large; an effect the other way counts as inactive or inconclusive.

Experiments:
[1] = AP1 Signaling Pathway (AID 357; active = well fitted curve in either direction with a large enough effect, not every such curve was filed as active;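 also: ME-180 reporter cells stimulated with EGF at its EC50 level; % is scaled to controls: 0 for no effect and ±100 for the full control effect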)
Procedure, shortened: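 Modulation of EGF-driven AP-1 transcription was assessed with a beta-lactamase reporter in ME-180 cells. Compound and EC50 EGF were co-incubated 5 hours at 37 °C before 2.5-hour CCF4 loading at room temperature and dual-emission reading.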

[2] = target: Cytochrome P450 1A2 (Homo sapiens) (UniProt P05177); experiment: p450-cyp1a2 (AID 410; calls by dose curve;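 also: -100% = full effect of reference inhibitor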)
Sequence of Cytochrome P450 1A2 (Homo sapiens) (P05177 whole entry, looked up): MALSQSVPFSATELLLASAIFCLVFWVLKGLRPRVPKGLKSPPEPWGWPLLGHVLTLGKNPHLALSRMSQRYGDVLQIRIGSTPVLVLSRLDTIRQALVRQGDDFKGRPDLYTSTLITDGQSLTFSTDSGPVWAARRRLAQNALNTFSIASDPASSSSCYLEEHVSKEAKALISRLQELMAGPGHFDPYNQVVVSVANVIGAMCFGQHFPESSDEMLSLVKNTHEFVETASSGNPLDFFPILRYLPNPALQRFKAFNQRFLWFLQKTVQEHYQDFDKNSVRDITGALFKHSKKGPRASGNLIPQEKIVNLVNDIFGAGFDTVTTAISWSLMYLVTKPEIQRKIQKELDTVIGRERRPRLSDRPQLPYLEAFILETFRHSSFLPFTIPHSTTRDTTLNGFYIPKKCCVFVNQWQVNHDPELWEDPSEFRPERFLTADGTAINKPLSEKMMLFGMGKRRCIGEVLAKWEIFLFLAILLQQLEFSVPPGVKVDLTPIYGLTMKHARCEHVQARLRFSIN
Procedure, shortened: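 Luminescent readout of luciferin formed from Luciferin-ME by human CYP1A2; data normalized against complete inhibition by 57 uM furafylline. Enzyme 20nM, substrate 100uM at Km, 100mM KPO4 buffer, 60 min reaction at room temperature.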

[3] = NFAT Signaling Pathway (AID 444; active = well fitted curve in either direction with a large enough effect, not every such curve was filed as active;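 also: carbachol stimulus at about its EC50 of 1 µM final; % is scaled to controls: 0 for no effect and ±100 for the full control effect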); settings: Jurkat NFAT-bla M1, carbachol, beta-lactamase ratio, 5 h; at 17.2 µM (top of the series) unless noted
Procedure, shortened: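 Jurkat cells carrying an NFAT-driven β-lactamase reporter and co-transfected muscarinic M1 receptor were treated with compound plus carbachol (1 uM final, an EC50 level) for 5 h at 37 °C. CCF4 loading followed for 1 h at RT; 460/530 nm ratio gave %activity.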

[4] = Stat Signaling Pathway (AID 446; active = well fitted curve in either direction with a large enough effect, not every such curve was filed as active;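 also: ME-180 cervical cancer cells given 40 pM IL-6 alongside compound; SIE-controlled beta-lactamase reporter measured as 460/530 nm FRET emission ratio; % is scaled to controls: 0 for no effect and ±100 for the full control effect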)
Procedure, shortened: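 ME-180 SIE-bla cells; overnight plating; cpd + IL-6 40 pM, 5 h, 37 C; LiveBLAzer 2.5 h RT; 460/530 nm emission ratio. Normalized to 300 pM IL-6 and 125 nM JAK inhibitor controls.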

[5] = target: Glucocorticoid receptor (Homo sapiens) (UniProt P04150); experiment: GR-GFP Redistribution (AID 450;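 active = compounds whose dose series gives a full or clear partial fitted curve of increased nuclear translocation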; also: potency is read from the fitted curve at half-maximal effect); settings: U2OS GR-GFP nuclear translocation, laser cytometry, 2 h
Sequence of Glucocorticoid receptor (Homo sapiens) (P04150 whole entry, looked up, the tested form may be a part): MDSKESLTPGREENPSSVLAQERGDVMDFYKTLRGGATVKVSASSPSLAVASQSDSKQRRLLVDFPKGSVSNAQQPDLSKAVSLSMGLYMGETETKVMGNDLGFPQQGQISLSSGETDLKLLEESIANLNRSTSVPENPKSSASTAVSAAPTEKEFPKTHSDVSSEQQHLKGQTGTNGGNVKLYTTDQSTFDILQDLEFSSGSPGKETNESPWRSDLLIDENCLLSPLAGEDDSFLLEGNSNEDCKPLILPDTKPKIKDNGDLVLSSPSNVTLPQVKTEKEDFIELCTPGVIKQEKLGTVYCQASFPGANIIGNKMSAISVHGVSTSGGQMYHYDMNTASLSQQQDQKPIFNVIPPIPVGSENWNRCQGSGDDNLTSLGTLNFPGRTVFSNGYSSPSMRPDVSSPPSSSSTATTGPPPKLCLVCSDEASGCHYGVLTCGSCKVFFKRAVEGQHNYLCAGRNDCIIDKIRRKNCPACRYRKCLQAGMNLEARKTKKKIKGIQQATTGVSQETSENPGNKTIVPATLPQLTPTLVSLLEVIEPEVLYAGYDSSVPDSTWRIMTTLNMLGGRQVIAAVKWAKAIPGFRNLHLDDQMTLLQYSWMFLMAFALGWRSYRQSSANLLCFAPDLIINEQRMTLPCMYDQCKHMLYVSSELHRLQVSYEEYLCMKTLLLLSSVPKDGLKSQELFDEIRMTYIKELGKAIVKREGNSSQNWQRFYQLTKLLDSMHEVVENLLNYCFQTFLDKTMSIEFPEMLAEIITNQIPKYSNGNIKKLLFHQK

[6] = target: Glucocorticoid receptor (Homo sapiens) (UniProt P04150); experiment: GR-EFC Redistribution (AID 451; calls by dose curve; also: potency is read from the fitted curve at half-maximal effect); settings: CHO-K1 GR-EFC translocation, beta-gal luminescence, 2 h
Procedure, shortened: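 CHO-K1 cells stably expressing nuclear-localized β-gal enzyme acceptor and GR fused C-terminally to the enzyme donor fragment; ligand-driven nuclear translocation restores β-gal by complementation. Compounds titrated up to 46 uM final, 2 h at 37 °C; luminescence read.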

[7] = target: Mitogen-activated protein kinase 10 (Mus musculus) (UniProt Q61831); experiment: JNK3 AlphaScreen Assay (AID 530; active = well fitted curve in either direction with a large enough effect, not every such curve was filed as active;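 also: kinase came from lysate of stimulated human HepG2 cells; signal reports phosphorylation of biotinylated GST-cJun 1-79 at Ser73 with 10 µM ATP; % is scaled to controls: 0 for no effect and ±100 for the full control effect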)
Procedure, shortened: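 Inhibitors reduce antibody binding to phosphorylated biotin-cJun, lowering AlphaScreen luminescence. Lysates from HepG2 cells pre-activated by IL-1beta plus TNF-alpha supplied JNK3; compounds were titrated.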

[8] = target: 3',5'-cyclic-AMP phosphodiesterase 4B (Homo sapiens) (UniProt Q07343); experiment: qHTS Assay for Inhibitors of PDE-IV (AID 607; active = well fitted activation curve with a large enough effect in the main read-out, with a control signal flat, not every such curve was filed as active; also: % of control where 0% means no effect)
Sequence of 3',5'-cyclic-AMP phosphodiesterase 4B (Homo sapiens) (Q07343 whole entry, looked up): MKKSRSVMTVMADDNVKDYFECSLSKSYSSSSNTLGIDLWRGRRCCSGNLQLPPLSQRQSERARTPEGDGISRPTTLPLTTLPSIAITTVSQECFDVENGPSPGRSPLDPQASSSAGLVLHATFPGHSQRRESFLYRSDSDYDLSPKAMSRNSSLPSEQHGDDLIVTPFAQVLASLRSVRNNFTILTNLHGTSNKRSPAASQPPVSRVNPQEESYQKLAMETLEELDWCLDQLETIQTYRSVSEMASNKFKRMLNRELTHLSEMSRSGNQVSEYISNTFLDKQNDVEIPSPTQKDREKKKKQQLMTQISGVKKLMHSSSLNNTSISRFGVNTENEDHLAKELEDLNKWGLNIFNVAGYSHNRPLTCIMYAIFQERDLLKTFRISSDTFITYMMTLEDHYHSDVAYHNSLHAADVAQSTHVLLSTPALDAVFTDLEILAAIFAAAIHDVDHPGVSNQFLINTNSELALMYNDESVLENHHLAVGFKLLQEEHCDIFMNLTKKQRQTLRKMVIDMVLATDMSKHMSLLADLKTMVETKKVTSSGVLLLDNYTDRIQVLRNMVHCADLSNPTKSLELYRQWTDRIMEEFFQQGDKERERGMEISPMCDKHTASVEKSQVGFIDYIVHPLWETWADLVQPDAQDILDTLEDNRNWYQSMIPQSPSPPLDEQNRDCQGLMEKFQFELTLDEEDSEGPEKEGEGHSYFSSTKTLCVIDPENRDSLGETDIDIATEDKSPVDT
Procedure, shortened: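 ACTOne HEK293 cells carry a modified cAMP-gated CNG channel and express endogenous PDE4; plated 1000 cells/well, compounds up to 22.9 uM final. Membrane-potential dye fluorescence (ex 535/em 590) was read; parental cells received 10 uM forskolin + 100 uM RO 20-1724.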

[9] = qHTS Assay for Lipid Storage Modulators (AID 1519; calls by dose curve); settings: Drosophila S3 cells, BODIPY lipid droplet/cell ratio, laser cytometry, cells loaded with oleic acid
Procedure, shortened: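 Cells seeded at 5,000 per well were treated with compounds over a concentration series and loaded with oleic acid (400 uM, as added). Lipid droplet fluorescence (488 nm excitation, 500-530 nm channel) was read by laser-scanning cytometry and normalized to 20 uM Triacsin C.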

[10] = target: Ubiquitin carboxyl-terminal hydrolase 1 (Homo sapiens) (UniProt O94782); experiment: Inhibitors of USP1/UAF1: Pilot qHTS (AID 504865);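 also: rhodamine fluorescence freed from ubiquitin-rhodamine substrate followed over time; top concentration of the series differs between compounds; % is scaled to controls: 0 for no effect and ±100 for the full control effect; nearly all actives have a fitted effect of over 35% in size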
Sequence of Ubiquitin carboxyl-terminal hydrolase 1 (Homo sapiens) (O94782 whole entry, looked up): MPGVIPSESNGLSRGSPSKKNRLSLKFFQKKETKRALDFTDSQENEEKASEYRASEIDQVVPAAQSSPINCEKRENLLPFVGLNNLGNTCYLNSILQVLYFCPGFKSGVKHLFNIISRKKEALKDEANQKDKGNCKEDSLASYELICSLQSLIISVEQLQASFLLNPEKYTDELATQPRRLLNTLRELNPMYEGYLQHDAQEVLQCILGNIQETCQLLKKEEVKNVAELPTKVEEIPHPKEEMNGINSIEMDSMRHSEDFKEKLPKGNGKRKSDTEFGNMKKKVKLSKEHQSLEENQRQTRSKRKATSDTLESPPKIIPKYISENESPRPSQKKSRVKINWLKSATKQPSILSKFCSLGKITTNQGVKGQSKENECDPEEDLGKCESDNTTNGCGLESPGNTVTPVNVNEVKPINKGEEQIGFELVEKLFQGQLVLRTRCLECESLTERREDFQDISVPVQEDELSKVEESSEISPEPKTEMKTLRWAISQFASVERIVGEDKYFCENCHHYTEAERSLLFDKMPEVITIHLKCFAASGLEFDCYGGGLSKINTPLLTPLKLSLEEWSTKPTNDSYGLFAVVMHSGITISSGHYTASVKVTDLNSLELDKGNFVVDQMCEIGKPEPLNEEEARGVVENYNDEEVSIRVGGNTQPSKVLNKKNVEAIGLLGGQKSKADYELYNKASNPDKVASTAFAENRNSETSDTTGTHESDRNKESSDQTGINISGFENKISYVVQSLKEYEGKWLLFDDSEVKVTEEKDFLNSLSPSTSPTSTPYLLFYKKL
Procedure, shortened: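 USP1/UAF1 complex (1nM) preincubated with compound 15 min at room temperature, then Ub-Rho substrate (150nM final) added. Fluorescence read kinetically at 480/540 nm, 6 reads every 60 seconds. Buffer: 50mM HEPES pH 7.8, 0.5mM EDTA, 0.1 mg/ml BSA, 1mM TCEP, 0.01% Tween-20.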

[11] = target: ATP-dependent 6-phosphofructokinase (Trypanosoma brucei brucei) (UniProt O15648); experiment: qHTS Assay to Find Inhibitors of T. brucei phosphofructokinase: hit validation (AID 492961)
Sequence of ATP-dependent 6-phosphofructokinase (Trypanosoma brucei brucei) (O15648 whole entry, looked up): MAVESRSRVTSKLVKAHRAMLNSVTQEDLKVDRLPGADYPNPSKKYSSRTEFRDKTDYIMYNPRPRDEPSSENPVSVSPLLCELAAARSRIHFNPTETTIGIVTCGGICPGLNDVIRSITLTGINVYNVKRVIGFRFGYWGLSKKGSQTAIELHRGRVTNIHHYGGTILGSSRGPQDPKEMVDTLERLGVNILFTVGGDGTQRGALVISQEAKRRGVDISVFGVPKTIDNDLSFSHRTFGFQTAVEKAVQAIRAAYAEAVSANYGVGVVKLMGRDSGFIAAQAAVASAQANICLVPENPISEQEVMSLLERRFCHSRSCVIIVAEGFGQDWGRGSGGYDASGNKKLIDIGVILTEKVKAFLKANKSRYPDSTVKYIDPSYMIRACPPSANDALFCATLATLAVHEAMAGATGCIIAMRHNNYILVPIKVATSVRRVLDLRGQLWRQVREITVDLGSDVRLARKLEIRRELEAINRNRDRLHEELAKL
Procedure, shortened: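 Reaction: 0.1 M triethanolamine pH 8.0, 5 mM MgCl2, F6P 0.5 mM, ATP 0.1 mM, PFK 1.25 nM, 45 min RT. Read-out: ADP-Glo luminescence. Analysis: concentration-response fits, classed by r2 and efficacy.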

[12] = qHTS profiling for inhibitors of Plasmodium falciparum proliferation (AID 504749);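 also: 0% = DMSO vehicle and full inhibition = artemisinin control; nearly all actives have a fitted effect of over 60% in size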; settings: P. falciparum in erythrocytes, SYBR Green DNA, 72 h, at 12.8 µM (top of the series)
Procedure, shortened: (§1)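 Parasite proliferation within erythrocytes, 72 h exposure. Endpoint: SYBR Green I fluorescence after overnight lysis at room temperature. Controls: 0.29 uM artemisinin, DMSO.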

C2A = experiment: as above; settings: P. falciparum in erythrocytes, SYBR Green DNA, 72 h; series mostly up to 12.8 µM
Procedure, shortened: as §1

CP191 = experiment: as above; settings: P. falciparum in erythrocytes, SYBR Green DNA, 72 h; series mostly up to 12.8 µM
Procedure, shortened: as §1

CP217 = experiment: as above; settings: P. falciparum in erythrocytes, SYBR Green DNA, 72 h; series mostly up to 12.8 µM
Procedure, shortened: as §1

CP250 = experiment: as above; settings: P. falciparum in erythrocytes, SYBR Green DNA, 72 h; series mostly up to 12.8 µM
Procedure, shortened: as §1

CP256 = experiment: as above; settings: P. falciparum in erythrocytes, SYBR Green DNA, 72 h; series mostly up to 12.8 µM
Procedure, shortened: as §1

FAB9 = experiment: as above; settings: P. falciparum in erythrocytes, SYBR Green DNA, 72 h; series mostly up to 12.8 µM
Procedure, shortened: as §1

JCK = experiment: as above; settings: P. falciparum in erythrocytes, SYBR Green DNA, 72 h; series mostly up to 12.8 µM
Procedure, shortened: as §1

SC27B = experiment: as above; settings: P. falciparum in erythrocytes, SYBR Green DNA, 72 h; series mostly up to 12.8 µM
Procedure, shortened: as §1

[13] = measured here: cell count channel max response
[14] = measured here: lipid channel max response

C[C@H](CCC(=O)NCC(=O)O)[C@H]1CC[C@H]2[C@H]3[C@@H](C[C@@H](O)[C@]12C)[C@]1(C)CC[C@H](O)C[C@@H]1C[C@@H]3O
-0.773%: max response [9, 14]
inactive: outcome [1] | Potency [2] | activity change, negative = inhibition [3] 15.3% | outcome [4] | Potency [5] > 20.6 µM | Potency [6] > 20.6 µM | Potency [7] | outcome [8] | activity change, negative = inhibition ([9]; at 25.7 µM (top of the series)) 0.864% | Potency [10]
-1.04%: max response [9, 13]

CC1OC(OCC2OC(Oc3c(-c4ccc(O)c(O)c4)oc4cc(O)cc(O)c4c3=O)C(O)C(O)C2O)C(O)C(O)C1O (configuration not stated)
inactive: activity change, negative = inhibition ([9]; at 57.5 µM (top of the series)) -1.77%
-20.3%: max response [9, 13]
-20.8%: max response [9, 14]

C[C@@H]1O[C@H](O[C@@H]2[C@@H](Oc3cc(O)c4c(c3)O[C@H](c3ccc(O)cc3)CC4=O)O[C@@H](CO)[C@@H](O)[C@H]2O)[C@@H](O)[C@H](O)[C@@H]1O
-4.7%: max response [9, 13]
-6.11%: max response [9, 14]
inactive: outcome [1] | Potency [2] | activity change, negative = inhibition [3] -5.97% | outcome [4] | Potency [5] > 20.6 µM | Potency [6] > 20.6 µM | Potency [7] | activity change, negative = inhibition ([9]; at 25.7 µM (top of the series)) -1.64% | Potency [10]

C=C1CCC2C(C)(CO)C(O)CCC2(C)C1C/C=C1\C(=O)OCC1O (configuration not stated)
25.5%: max response [9, 14]
inactive: activity change, negative = inhibition ([9]; at 57.5 µM (top of the series)) -0.167%
24.9%: max response [9, 13]

O=C(O)[C@@H]1CCCNC1
inactive: outcome [1] | Potency [2] | activity change, negative = inhibition [3] -10.3% | outcome [4] | Potency [5] > 20.6 µM | Potency [6] > 20.6 µM | Potency [7] | outcome [8] | activity change, negative = inhibition ([9]; at 25.7 µM (top of the series)) -1.28% | Potency [10]
-11.3%: max response [9, 14]
-8.86%: max response [9, 13]

COCC(=O)Nc1c(I)c(C(=O)NC[C@@H](O)CO)c(I)c(C(=O)N(C)C[C@@H](O)CO)c1I
inactive: outcome [1] | Potency [2] | activity change, negative = inhibition [3] 3.09% | outcome [4] | Potency [7] | outcome [8] | activity change, negative = inhibition ([9]; at 25.7 µM (top of the series)) -0.947% | outcome [11] | activity, negative = inhibition ([12]; parasite line A) -0.503% | activity, negative = inhibition ([12]; parasite line B) -0.0954% | Potency (C2A) | Potency (CP191) | Potency (CP217) | Potency (CP250) | Potency (CP256) | Potency (FAB9) | Potency (JCK) | Potency (SC27B)
-9.01%: max response [9, 14]
-5.27%: max response [9, 13]

C[N+]1(C)C[C@@H](O)C[C@@H]1C(=O)[O-]
inactive: outcome [1] | Potency [2] | activity change, negative = inhibition [3] -11.1% | outcome [4] | Potency [5] > 20.6 µM | Potency [6] > 20.6 µM | Potency [7] | outcome [8] | activity change, negative = inhibition ([9]; at 25.7 µM (top of the series)) -1.53% | Potency [10]
-1.48%: max response [9, 13]
-3.42%: max response [9, 14]

Cc1ccc(S(=O)(=O)NC(=O)NN2C[C@H]3CCC[C@@H]3C2)cc1
5.52%: max response [9, 13]
inactive: outcome [1] | Potency [2] | activity change, negative = inhibition [3] -2% | outcome [4] | Potency [7] | activity change, negative = inhibition ([9]; at 25.7 µM (top of the series)) 2.69% | outcome [11] | activity, negative = inhibition ([12]; parasite line A) -0.0473% | activity, negative = inhibition ([12]; parasite line B) 12.1% | Potency (C2A) | Potency (CP191) | Potency (CP217) | Potency (CP250) | Potency (CP256) | Potency (FAB9) | Potency (JCK) | Potency (SC27B)
8.97%: max response [9, 14]
